From PubChem BioAssay AID1159580 (chemical genetic matrix, 2015)
Screen size: about 5,500 compounds; about 2,000 (36%) were called active. Inconclusive results (about 18%) are left out. Cut-off read from the data, not from the text of the source: active = normalized growth mostly below about 0.91 (no sharp cut-off); inconclusive = no clear call, values can overlap the other calls; inactive = mostly above about 0.92. Some of the results follow.

Assay: chemical genetic growth profiling, strain panel (AID 1159580);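 note: tested at 20 µM; growth read once vehicle control cultures reached saturation at 30 °C; 1 = growth at the plate median or of vehicle wells; lower values mean less growth of the strain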
Conditions: growth OD

Measured: normalized growth

CC(=O)N[C@@H](Cc1c[nH]c2ccccc12)C(N)=O
inactive: S. cerevisiae deletion strains, locus YJR075W, strain HOC1, active compounds read low 0.959 | S. cerevisiae deletion strains, locus YKL009W, strain mrt4, active compounds read low 1.01 | S. cerevisiae deletion strains, locus YKL068W, active compounds read low 0.988 | S. cerevisiae deletion strains, locus YKL085W, strain MDH1 (second series), active compounds read low 1.01 | S. cerevisiae deletion strains, locus YKL085W, strain MDH1, active compounds read low 1.01 | S. cerevisiae deletion strains, locus YKL160W, strain elf1, active compounds read low 1.02 | S. cerevisiae deletion strains, locus YKL190W, strain CNB1, active compounds read low 0.979 | S. cerevisiae deletion strains, locus YKR001C, strain vps1, active compounds read low 1.01 | S. cerevisiae deletion strains, locus YKR026C, strain gcn3, active compounds read low 1.03 | S. cerevisiae deletion strains, locus YKR091W, strain srl3, active compounds read low 1.01 | S. cerevisiae deletion strains, locus YLL001W, strain dnm1, active compounds read low 1.03 | S. cerevisiae deletion strains, locus YLL026W, active compounds read low 1.02 | S. cerevisiae deletion strains, locus YLL041C, strain sdh2, active compounds read low 1.02 | S. cerevisiae deletion strains, locus YLR027C, strain aat2, active compounds read low 1.03 | S. cerevisiae deletion strains, locus YLR039C, strain RIC1, active compounds read low 0.972 | S. cerevisiae deletion strains, locus YLR058C, strain SHM2, active compounds read low 0.993 | S. cerevisiae deletion strains, locus YLR102C, strain apc9, active compounds read low 0.999 | S. cerevisiae deletion strains, locus YLR113W, strain HOG1, active compounds read low 1.01 | S. cerevisiae deletion strains, locus YLR221C, strain rsa3, active compounds read low 0.996 | S. cerevisiae deletion strains, locus YLR258W, strain gsy2, active compounds read low 1.02 | S. cerevisiae deletion strains, locus YLR262C, strain YPT6 (second series), active compounds read low 1.02 | S. cerevisiae deletion strains, locus YLR262C, strain YPT6, active compounds read low 0.938 | S. cerevisiae deletion strains, locus YLR268W, strain sec22, active compounds read low 0.96 | S. cerevisiae deletion strains, locus YLR320W, strain mms22, active compounds read low 1.01 | S. cerevisiae deletion strains, locus YLR330W, strain CHS5, active compounds read low 0.996 | S. cerevisiae deletion strains, locus YLR342W, strain FKS1 (second series), active compounds read low 1.07 | S. cerevisiae deletion strains, locus YLR342W, strain FKS1, active compounds read low 1.05 | S. cerevisiae deletion strains, locus YLR357W, strain rsc2, active compounds read low 1.04 | S. cerevisiae deletion strains, locus YLR370C, strain arc18, active compounds read low 1.02 | S. cerevisiae deletion strains, locus YLR371W, strain rom2, active compounds read low 1.01 | S. cerevisiae deletion strains, locus YLR384C, strain iki3, active compounds read low 1.03 | S. cerevisiae deletion strains, locus YLR418C, strain cdc73, active compounds read low 0.984 | S. cerevisiae deletion strains, locus YML016C, strain PPZ1, active compounds read low 0.995 | S. cerevisiae deletion strains, locus YML032C, strain rad52, active compounds read low 1 | S. cerevisiae deletion strains, locus YML120C, strain ndi1, active compounds read low 1.03 | S. cerevisiae deletion strains, locus YML124C, strain tub3, active compounds read low 1.01 | S. cerevisiae deletion strains, locus YMR058W, strain fet3, active compounds read low 0.997 | S. cerevisiae deletion strains, locus YMR078C, strain ctf18, active compounds read low 1 | S. cerevisiae deletion strains, locus YMR125W, strain sto1, active compounds read low 1.1 | S. cerevisiae deletion strains, locus YMR129W, active compounds read low 1.02 | S. cerevisiae deletion strains, locus YMR205C, strain PFK2, active compounds read low 1.02 | S. cerevisiae deletion strains, locus YMR223W, strain ubp8, active compounds read low 1.01 | S. cerevisiae deletion strains, locus YMR231W, strain pep5, active compounds read low 1.02 | S. cerevisiae deletion strains, locus YMR263W, strain SAP30, active compounds read low 0.955 | S. cerevisiae deletion strains, locus YMR307W, strain GAS1, active compounds read low 1.08 | S. cerevisiae deletion strains, locus YNL067W, strain RPL9B, active compounds read low 0.966 | S. cerevisiae deletion strains, locus YNL071W, strain lat1, active compounds read low 1.01 | S. cerevisiae deletion strains, locus YNL128W, strain TEP1, active compounds read low 0.94 | S. cerevisiae deletion strains, locus YNL153C, strain GIM3, active compounds read low 0.97 | S. cerevisiae deletion strains, locus YNL183C, strain NPR1, active compounds read low 0.914 | S. cerevisiae deletion strains, locus YNL209W, strain ssb2, active compounds read low 1.01 | S. cerevisiae deletion strains, locus YNL233W, strain BNI4, active compounds read low 0.993 | S. cerevisiae deletion strains, locus YNL248C, strain rpa49, active compounds read low 0.992 | S. cerevisiae deletion strains, locus YNL250W, strain rad50, active compounds read low 0.989 | S. cerevisiae deletion strains, locus YNL271C, strain bni1, active compounds read low 0.996 | S. cerevisiae deletion strains, locus YNL298W, strain CLA4, active compounds read low 0.994 | S. cerevisiae deletion strains, locus YNL307C, strain MCK1, active compounds read low 1.02 | S. cerevisiae deletion strains, locus YNL322C, strain KRE1 (second series), active compounds read low 1.03 | S. cerevisiae deletion strains, locus YNL322C, strain KRE1, active compounds read low 0.978 | S. cerevisiae deletion strains, locus YNR049C, strain mso1, active compounds read low 1.02 | S. cerevisiae deletion strains, locus YNR052C, strain pop2, active compounds read low 1.01 | S. cerevisiae deletion strains, locus YOL006C, strain TOP1, active compounds read low 0.943 | S. cerevisiae deletion strains, locus YOL012C, strain htz1 0.796 | S. cerevisiae deletion strains, locus YOL147C, strain pex11, active compounds read low 1 | S. cerevisiae deletion strains, locus YOR001W, strain rrp6, active compounds read low 1.04 | S. cerevisiae deletion strains, locus YOR061W, strain CKA2, active compounds read low 0.969 | S. cerevisiae deletion strains, locus YOR069W, strain VPS5, active compounds read low 1 | S. cerevisiae deletion strains, locus YOR070C, strain gyp1, active compounds read low 1.01 | S. cerevisiae deletion strains, locus YOR080W, strain dia2, active compounds read low 1.03 | S. cerevisiae deletion strains, locus YOR083W, strain WHI5, active compounds read low 1.03 | S. cerevisiae deletion strains, locus YOR106W, strain vam3, active compounds read low 1.01 | S. cerevisiae deletion strains, locus YOR136W, strain idh2, active compounds read low 1.01 | S. cerevisiae deletion strains, locus YOR144C, strain elg1, active compounds read low 0.995 | S. cerevisiae deletion strains, locus YOR184W, strain ser1, active compounds read low 1.02 | S. cerevisiae deletion strains, locus YOR231W, strain MKK1, active compounds read low 1.01 | S. cerevisiae deletion strains, locus YOR265W, strain rbl2, active compounds read low 1.03 | S. cerevisiae deletion strains, locus YOR270C, strain vph1, active compounds read low 1 | S. cerevisiae deletion strains, locus YOR290C, strain snf2, active compounds read low 1.01 | S. cerevisiae deletion strains, locus YOR316C, strain cot1, active compounds read low 1 | S. cerevisiae deletion strains, locus YPL051W, strain arl3, active compounds read low 1.02 | S. cerevisiae deletion strains, locus YPL055C, strain LGE1, active compounds read low 0.932 | S. cerevisiae deletion strains, locus YPL078C, strain atp4, active compounds read low 1.02 | S. cerevisiae deletion strains, locus YPL106C, strain sse1, active compounds read low 1.04 | S. cerevisiae deletion strains, locus YPL240C, strain hsp82, active compounds read low 1.02 | S. cerevisiae deletion strains, locus YPL241C, strain CIN2, active compounds read low 0.989 | S. cerevisiae deletion strains, locus YPL256C, strain CLN2, active compounds read low 0.999 | S. cerevisiae deletion strains, locus YPR119W, strain clb2, active compounds read low 1 | S. cerevisiae deletion strains, locus YPR141C, strain kar3, active compounds read low 0.981 | S. cerevisiae deletion strains, locus YPR163C, strain tif3, active compounds read low 1.01 | S. cerevisiae deletion strains, locus YPR167C, strain met16, active compounds read low 0.991 | S. cerevisiae deletion strains, strain wtn01, active compounds read low 1 | S. cerevisiae strains, strain wild type, active compounds read low 0.995
